Screening data: PubChem, Broad Institute
aSyn UTR act – Activators via SNCA 5'UTR binding, MLPCN | alpha-synuclein 5'UTR reporter, activators screen | 7.1% of 300,000 active | activity score, % (tested at 7.5 µM), hits read low | AID 1814, 2009; in the data active means activity score below about -60%
Of the large screens only hits and unclear results are named; the others gave an inactive call. Not all results are given here.

COc1ccc(/C=C/C(=O)Oc2cccc(/C=N/NC(=O)c3cccc(F)c3)c2)cc1	aSyn UTR act -151
O=C1NC(=Nc2ccc(O)cc2)S/C1=C/c1ccco1	aSyn UTR act -88
COc1ccc(NC(=O)c2cc3ccccc3o2)cc1OC	aSyn UTR act -150
COc1ccc(OC)c(Nc2nc(-c3sc(NC(=O)c4ccccc4)nc3C)cs2)c1	aSyn UTR act -244
c1ccc(-c2nnc(-c3ccco3)o2)cc1	aSyn UTR act -137
O=C(NC(=O)N1CCN(c2ccccc2)CC1)c1ccc(Cl)cc1	aSyn UTR act -66
OCc1cn(-c2ccccc2)nc1-c1ccc(Br)cc1	aSyn UTR act -116.7
Cc1ccc(NC(=O)CCCc2ccccc2)c([N+](=O)[O-])c1	aSyn UTR act -76
O=C(Nc1ccc(NC(=O)C23CC4CC(CC(C4)C2)C3)cn1)c1ccco1	aSyn UTR act -144
COc1ccc(N2C(=O)c3ccccc3NC23CCCCC3)cc1	aSyn UTR act -76
Cc1cccc2sc(NNC(=O)c3ccc(S(=O)(=O)N4CCCC(C)C4)cc3)nc12 (stereo not drawn)	none
Nc1nonc1-n1nnc(C(=O)N/N=C/c2ccc(OCc3ccccc3F)cc2)c1CNc1ccccc1	aSyn UTR act -75
CC(=O)c1ccc(OCc2cc(=O)n3ccsc3n2)cc1	aSyn UTR act -95
Cc1ccc(C(=O)N/N=C/c2ccc(-c3cccc(C(F)(F)F)c3)o2)cn1	none
Clc1nccnc1N/N=C/c1ccc(Br)cc1	aSyn UTR act -106
CCOC(=O)N1CCN(C(=O)CCNS(=O)(=O)c2ccc3c(c2)c(=O)n(C)c(=O)n3C)CC1	aSyn UTR act -153
Cc1ccc(NC(=O)c2ccc(OC(=O)COc3ccc(Cl)c(C)c3)cc2)cc1	aSyn UTR act -115
Cc1nc2ccc(NC(=S)NC3CCCCC3)cc2nc1C	aSyn UTR act -173
OCCN(CCO)CC(O)COc1ccc(C23CC4CC(CC(C4)C2)C3)cc1 (stereo not drawn)	none
Oc1cccc2c(NC(=S)Nc3ccc(OC(F)F)cc3)cccc12	aSyn UTR act -138.1
CN(C)/C=C/C(=O)c1ccc(-c2ccc(Cl)cc2Cl)o1	aSyn UTR act -106
COc1cc(/C=N/N=C(\N)c2nonc2N)ccc1O	aSyn UTR act -78
S=C(Nc1ccccc1)Nc1nccs1	aSyn UTR act -176.5
CN=Cc1cc(-c2ccccc2)sc1O	aSyn UTR act -99.8
Cc1ccc(Nc2ccc(C(=O)O)cc2N)cc1	aSyn UTR act -107.0
c1csc(-c2cn3ccc4ccccc4c3n2)c1	aSyn UTR act -209
O=C(NCc1ccncc1)C(=O)N/N=C/c1ccc(OCc2ccccc2)cc1	aSyn UTR act -93
Cc1ccc(C(=O)N/N=C\c2sccc2C)cn1	aSyn UTR act -75
Cc1cc(/C=C2\SC(=S)N(C)C2=O)c(C)n1-c1ccccc1O	aSyn UTR act -125.8
CC(=O)Oc1ccc(/C=C2/Oc3ccccc3C2=O)cc1	aSyn UTR act -75
c1ccc2c(-c3cn4ccccc4n3)c[nH]c2c1	aSyn UTR act -281
CC1CCc2nc(NC(=O)Cc3cccs3)sc2C1 (stereo not drawn)	aSyn UTR act -160
CC(C)NC(=O)c1cc(-c2ccc(Br)cc2)on1	aSyn UTR act -124
C/C(=N\NC(=O)CSCc1ccc(Cl)cc1)c1ccc(NC(=O)c2ccccc2)cc1	aSyn UTR act -137
O=C(/C(C=Nc1cccc(C(F)(F)F)c1)=C(/O)c1ccco1)C(F)(F)F	aSyn UTR act -194
Cc1ccccc1C(=O)Nc1ccc(Cl)cn1	aSyn UTR act -114
Cc1cccc(NC(=S)NC(=O)c2oc3ccccc3c2C)n1	aSyn UTR act -144.0
Cc1ccc(NC(=O)c2cccc(S(C)(=O)=O)c2)cc1	aSyn UTR act -83
Cc1cccc(NC(=O)c2onc3c2CCCC3)c1C	aSyn UTR act -162
O=c1c(Br)c(NCc2ccccc2)cnn1-c1ccc(F)cc1	aSyn UTR act -68
COc1ccccc1C(=O)Nc1ccc2oc(-c3ccc(F)cc3)nc2c1	aSyn UTR act -201.4
Brc1ccsc1-c1csc(-c2ccncc2)n1	aSyn UTR act -106
Cc1cnc(NC(=O)c2ccc(OCC3CCCO3)cc2)s1 (stereo not drawn)	none
O=C(Nc1ccccc1)C1=C[C@@H](c2ccc(Br)cc2)C[C@@H](OCCCCO)O1	aSyn UTR act -95
O=c1cc(-c2ccc(O)cc2)oc2ccccc12	aSyn UTR act -138
Cc1nc(Nc2ccncc2)c2oc3ccccc3c2n1	aSyn UTR act -66
COCC(=O)N/N=C\c1ccccc1OC/C=C/c1ccccc1	aSyn UTR act -94.8
O=c1[nH]c(SCc2ccc(Cl)cc2)nc2[nH]ncc12	aSyn UTR act -70
COc1cc(N)ccc1NC(=O)c1cc2ccccc2o1	aSyn UTR act -136
Cc1ccc(NC(=O)c2cc3ccccc3o2)cc1Cl	aSyn UTR act -269.8
O=C(N/N=C/c1ccc(Br)cc1)c1ccc(F)cc1	aSyn UTR act -78.1
O=C(Nc1cccc(Cl)c1N1CCCC1)c1cccc(-c2cc3ccccc3oc2=O)c1	aSyn UTR act -101
COCCNc1c(-c2cc3ccc(C)c(C)c3[nH]c2=O)nc2ccccn12	aSyn UTR act -153.0
COc1cccc(C2N=C(c3ccccc3C)NO2)c1OC (stereo not drawn)	aSyn UTR act -80
O=C(Nc1ccc(-c2nc3ccccc3o2)cc1)c1cccnc1	aSyn UTR act -133
C/C(=N\NC(=O)c1ccccc1)c1ccc(C)c([N+](=O)[O-])c1	aSyn UTR act -109
CCOC(=O)c1cccc(NC(=O)c2ccco2)c1	aSyn UTR act -76.8
O=C(CSCc1cccc(F)c1)NCc1ccccc1	aSyn UTR act -75
CCOc1ccc2cc(/C=C/C(=O)c3ccco3)c(Cl)nc2c1	aSyn UTR act -172.2
O=C(Cc1nc(=O)c2ccccc2s1)Nc1ccccc1	aSyn UTR act -105
O=C(NC1CCCCC1)C(c1cccnc1)N(C(=O)CCl)c1ccc(F)cc1 (stereo not drawn)	aSyn UTR act -94.0
O=C(NNC(=S)Nc1cccc(Cl)c1)c1ccccc1OC(F)F	aSyn UTR act -82.9
CC(C)c1ccc(NC(=O)COc2ccccc2)cc1	aSyn UTR act -124
Clc1ccccc1-c1nnc2sc(-c3ccc4c(c3)OCO4)nn12	aSyn UTR act -91
O=C(Nc1ccc(CN2CCCCC2)cc1)c1c(F)c(F)c(F)c(F)c1F	aSyn UTR act -63
Cc1cccc2cc(C#N)c(SCC(=O)N3CC(=O)Nc4ccccc43)nc12	none
CCOC(=O)c1c(-c2ccccc2)nc2cc(C)ccn12	aSyn UTR act -104.2
NC(=S)N/N=C/c1cccc(O)c1O	aSyn UTR act -94
COc1ccccc1/C=C/C=N/NC(=O)c1cnccn1	aSyn UTR act -69.5
O=C(CSc1ccsc1[N+](=O)[O-])NCc1ccccc1	aSyn UTR act -103.5
Cc1ccc(/C=C/C(=O)N2CCc3ccccc32)o1	aSyn UTR act -204.2
COc1ccc(C(=O)/C(C#N)=N/Nc2ccc([N+](=O)[O-])cc2)cc1	none
CCOc1ccc(-c2nc(CSc3nnc(N)s3)cs2)cc1	aSyn UTR act -90.3
CN(C)S(=O)(=O)c1cccc(C(=O)N=C2N=C3C=CC(Cl)=CN3Cc3ccccc32)c1	aSyn UTR act -105
CCc1ccc2oc(-c3ccc(OC)cc3)cc(=Nc3c(C)n(C)n(-c4ccccc4)c3=O)c2c1	aSyn UTR act -77
CC(C)COc1ccc(-c2nnn(CC(=O)N3CCCC3)n2)cc1	aSyn UTR act -89.4
CC(C)=CC(=O)Nc1nnc(C(C)C)s1	aSyn UTR act -119
